High-throughput results: PubChem, several laboratories
GC-A act: GC-A (human) enzyme activation | P16066 | HEK293 GC-A cells, cGMP TR-FRET, EC30 ANP; 0% at EC30 ANP, 100% saturating ANP | activation, % at 10 µM | 370,000 tested, 0.14% active; in the data active = activation above about 40%
HDAC3 inhib: inhibitors of human histone deacetylase 3; 320,000 tested, 0.15% active; AID 2718; inhibition, % at 8.3 µM; recombinant HDAC3, fluorogenic peptide/trypsin coupled, fluorescence; in the data active = inhibition above about 26%, passing the limit was not always enough; inconclusive = no clear call, values can overlap the other calls
ALR inh: inhibitors of human sulfhydryl oxidase ALR; P55789; purified ALR, DTT oxidation, H2O2 HRP-luminol luminescence; inhibition, % (no concentration beside the values); 290,000 tested, 3.8% active; AID 485317;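 active = mean replicate inhibition above about 79%, with every replicate also reaching it, limit read from the data; inconclusive = only one of the two criteria met; inactive = mean below limit and not every replicate reaching it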
GC-B act: GC-B (human) receptor activation; P20594; activation, % at 10 µM; AID 1920062; 370,000 tested, 0.11% active; HEK293-GC-B cells, CNP EC30, cGMP TR-FRET; 0% at EC30 CNP, 100% saturating CNP;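 active = activation at 10 µM reaching about 35% in either raw or pattern-adjusted values, limit read from the data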
Starred values were filed as active, the others as inactive; ? = inconclusive; . = no result given. This excerpt belongs to a sample that is enriched for hits.

SMILES | GC-A act | HDAC3 inhib | ALR inh | GC-B act
N#Cc1ccc(N=c2ssnc2Cl)cc1 | -17 | 38* | 6 | 7
COc1cc(-c2nc3cnccn3c2Nc2ccc3c(c2)OCCO3)ccc1O | 22 | 4 | 99* | 17
COc1ccc(C2NC(=O)c3sc4nc(C)c(C(C)=O)c(-c5ccc(Cl)cc5)c4c3N2)cc1 (stereo not given) | 46* | -3 | -4 | 31
Cc1ccc(/C(O)=C/c2nc3ccccc3oc2=O)cc1 | 16 | -1 | -1 | -4
CCN(CC)CCCn1c2c(c(SCC(=O)Nc3ccc(C)c(F)c3)nc1=O)CCC2 | -1 | 2 | 97* | 0
Cc1cccc(-c2cccc3c4c([nH]c23)[C@@H]2C[C@H](N(C)C(=O)Nc3ccccc3)[C@H]([C@H](C)O)CN2CC4)c1 | -2 | . | . | -5
Cc1nnc(N2CCCCC2)c2ccccc12 | 0 | 9 | -8 | -5
Oc1cccc(/C=N/n2c(C3CCCCC3)n[nH]c2=S)c1 | 1 | 2 | 13 | -3
COc1ccccc1N=c1oc2c(OC)cccc2cc1C(=O)NCc1ccco1 | . | -8 | 86* | .
Cc1oc(-c2ccccc2F)nc1CSCC(=O)NC1CCCC1 | 1 | 7 | -33 | -2
C[C@H](O)[C@@H]1C(=O)N2CCc3c([nH]c4cccc(-c5ccccc5)c34)[C@@H]2C[C@@H]1N(C)C(=O)c1ccccc1 | -2 | . | . | 0
COc1ccc(/C=N/Nc2cc(C)nc(N)n2)cc1 | -3 | 14 | 0 | -1
CN(C)CC1CCC/C(=C\c2ccc(OC(=O)/C=C/c3ccccc3)cc2)C1=O (stereo not given) | 5 | . | . | -1
CC[n+]1c(/C=C(\C)Nc2ccccc2)sc2ccccc21 | -2 | ? | 89* | 1
O=C(N/N=C1/CCSC1)c1cc(Br)ccc1O | 2 | 8 | 93* | -4
O=C(CN1C(=O)C2CC=CCC2C1=O)Nc1nc2ccc(F)cc2s1 (stereo not given) | 16 | 6 | 98* | -4
CC(C)(C)NC(=O)/C(=C/c1ccco1)c1ccccc1 | 6 | 1 | 90* | -4
CCOCCCNC(=O)c1ccc(-n2c(=S)[nH]c3ccccc3c2=O)cc1 | -3 | 0 | 84* | -2
COc1ccc2sc(-c3ccc(S(C)(=O)=O)cc3)c(C(=O)NCCc3c[nH]c4ccccc34)c2c1 | 30 | -7 | 0 | 39*
Cc1ccc(CNc2ccc3c(c2)ncn3C(C)(C)C)cc1 | 1 | . | 89* | 1
COc1ccc(C2C3=C(CC(C)(C)CC3=O)Nc3cc4c(cc32)OCO4)cc1 (stereo not given) | 7 | -2 | ? | 4
COc1cc(-c2nnc(SCC(=O)NC3CCS(=O)(=O)C3)o2)cc(OC)c1OC (stereo not given) | -3 | 0 | -2 | -1
CC(C)(C)c1cc(C(=O)N/N=C/c2ccc(O)cc2)n(-c2ccccc2)n1 | -7 | 1 | 94* | -2
O=C(Nc1ccc(Oc2ccc(C(=O)O)c(C(=O)O)c2)cc1)c1cccs1 | -5 | -1 | . | 2
S=c1nccc(-c2ccc(Cl)cc2)[nH]1 | 3 | -1 | . | 2
SMILES | GC-A act | HDAC3 inhib | ALR inh | GC-B act
COc1ccc(NC2CCCN(C(=O)C3=NN(C)C(=O)CC3)C2)cc1OC (stereo not given) | -6 | -5 | 98* | -1
Cc1oc(-c2ccccc2F)nc1CS(=O)(=O)CC(=O)NCCCN1CC(C)CC(C)C1 (stereo not given) | -6 | ? | -10 | 0
O=C(CSCc1cccc(Br)c1)NC1CC1 | -1 | -2 | 98* | -3
Cc1ccc(Oc2nc3ccccn3c(=O)c2/C=C(\C#N)C(=O)NC2CCS(=O)(=O)C2)c(C)c1 (stereo not given) | 2 | 8 | 84* | 5
C#CCOC(=O)c1ccccc1C(=O)OCC#C | -1 | -3 | -2 | -7
Cc1cnc(NC(=O)Cc2cccs2)s1 | -4 | -1 | -13 | -1
CC(C)CNC(=O)CN1c2cccc3cccc(c23)S1(=O)=O | 2 | -6 | -13 | 0
CC1CC(C)CN(C(=O)CNS(=O)(=O)c2ccc(Br)s2)C1 (stereo not given) | -2 | 5 | . | -1
CC(C)C[C@H](NC(=O)c1nc[nH]c1C(=O)NCC(=O)OC(C)(C)C)C(=O)OC(C)(C)C | 11 | 30* | -21 | 19
CNc1nc(-c2ccc3c(c2)CCN3C(=O)CC(C)(C)C)c(C)s1 | 4 | 4 | 44 | 0
COc1ccc(Cn2c(=O)n(Cc3ccco3)c(=N)c3c4c(sc32)COC(C)(C)C4)cc1 | 56* | 3 | -2 | 56*
NS(=O)(=O)c1ccc(N2N=C(c3ccccc3)CC2c2ccccc2)cc1 (stereo not given) | 5 | -237 | -12 | -6
O=C(Nc1nc2ccc(F)cc2s1)C1CCCO1 (stereo not given) | 22 | -1 | 99* | -1
Cc1ccsc1/C=C1/SC(N2CC(C)OC(C)C2)=NC1=O (stereo not given) | 0 | 1 | 99* | 0
O=C(N/N=C/c1ccc(O)c(O)c1)N/N=C/c1ccc(O)c(O)c1 | -2 | 9 | 100* | -4
Cc1nnc(NC(=O)c2nc(S(=O)(=O)Cc3ccccc3)ncc2Cl)s1 | 3 | . | 99* | -1
Cc1cc(/N=C/C=C2\N(C)c3ccccc3C2(C)C)n(CCC#N)n1 | 0 | 2 | 99* | 6
CCOC(=O)C1(Cc2cccc(OC)c2)CCCN(CCO)C1 (stereo not given) | -2 | 4 | . | -1
COc1cc(/C=C(/NC(=O)c2ccccc2)C(=O)Nc2ccc(O)cc2)c([N+](=O)[O-])cc1OC | 5 | 1 | 99* | 3
CC(C)(C)c1nc(SCC(=O)Nc2ccc(N3CCOCC3)cc2)c2ccccc2n1 | -4 | 4 | 98* | 0
CCOC(=O)C(=O)N/N=C/c1ccc(F)cc1 | 2 | 1 | -11 | 5
O=S(=O)(NCC(c1ccco1)N1CCN(c2ccccc2F)CC1)c1ccccc1 (stereo not given) | -14 | 6 | 1 | -4
CCOC(=O)c1c(C)c(C(=O)Nc2ccc(N(C)C)cc2)c(C)n1CC | -4 | -8 | 99* | -6
O=C(CN1CCN(c2ccc(O)cc2)CC1)Nc1cc(S(=O)(=O)N2CCCCC2)ccc1Cl | 1 | 6 | 45 | 2
CCC(C(=O)O)n1cnc2scc(-c3ccc(C)c(C)c3)c2c1=O (stereo not given) | 1 | -3 | 93* | 3
SMILES | GC-A act | HDAC3 inhib | ALR inh | GC-B act
COC(=O)c1ccccc1NC(=O)/C=C/C(=O)O | 0 | 3 | . | 0
CC1OC(OCC2OC(Oc3c(-c4ccc(O)cc4)oc4cc(O)cc(O)c4c3=O)C(O)C(O)C2O)C(O)C(O)C1O (stereo not given) | 3 | 3 | 70 | -5
O=C(CSC1=NC(=O)C(c2ccccc2)C(=O)N1)Nc1cccc(Cl)c1 (stereo not given) | 1 | 15 | 98* | 4
COC(=O)c1cc2c(c3c4cc(C)ccc4n(S(=O)(=O)c4cccc(C)c4)c13)C(=O)N(Cc1ccc(N(C)C)cc1)C2 | 0 | . | . | 3
CCCCCCC(=O)N(O)C1CC(=O)N(c2ccc(Cl)cc2)C1=O (stereo not given) | 15 | 63* | 2 | -8
CSc1ccc(/C=C/C(=O)c2c(O)cc(C)oc2=O)cc1 | -2 | 5 | 98* | -5
COc1ccc(C2Nc3ccccc3NC3=C2C(=O)CC(C)(C)C3)cc1O (stereo not given) | -1 | 1 | . | -1
O=C(N/N=C/c1coc2ccc(Cl)cc2c1=O)c1cc(O)cc(O)c1 | 1 | 16 | 96* | 6
Oc1ccc(Nc2nc(Cl)nc(NCc3ccco3)n2)cc1 | 14 | 0 | 99* | 12
Oc1cccc(/C=N/Nc2ncnc3c2ncn3Cc2ccccc2)c1 | -1 | 2 | 71 | -1
